103 molecules from PubChem BioAssay AID624296 (National Center for Advancing Translational Sciences (NCATS), 2012) can be followed below.

SMILES strings stand for the structures. Out of some 350,000 compounds screened, about 9,900 (2.8%) were called active. A call without a number means that no potency is given here. Inconclusive results (about 15%) are left out. Calls come from the whole dose curve; as a rule, active = well fitted activation curve with a large enough effect; inconclusive = small, poorly fitted or top-dose-only effect; inactive = no such curve, though single readings can be large or run the other way. For the sample, actives were picked, then their nearest neighbours and some compounds at random.
Potency is the fitted concentration of half-maximal effect.

A short description of this assay: A quantitative high throughput screen for small molecules that induce DNA re-replication in MCF 10a normal breast cells. Note: nearly all actives have a fitted effect of over 50% in size. Conditions: MCF 10A DNA re-replication, Hoechst nuclear intensity, 48 h; series mostly up to 46.1 µM. The text has this: H Molecular Libraries Probe Production Network [MLPCN]
NIH Chemical Genomics Center [NCGC]
Assay Provider: Melvin DePamphilis, NICHD, NIH
Eukaryotic cells normally restrict genome duplication to once per cell division. When this process is aberrant, DNA re-replication occurs when cells reinitiate DNA replication before the first round of replication is complete. DNA re-replication induces the DNA damage response, arrests cell proliferation, and triggers apoptosis. The cell cycle components cyclin A, Cdt-1, Cdc6 and geminin are critical regulators of this process and their misregulation results in DNA re-replication in normal and cancer cells. To identify compounds that induce re-replication in normal cells, an image-based assay was used to measure DNA content of nuclei, as detected by the fluorescent DNA binding dye, Hoechst. Cell nuclei were imaged by a fluorescence scanning plate imager and compounds that induce DNA re-replication were identified by the increase of nuclei with elevated fluorescence intensity
For screening, 250 cells in 5 uL/well were dispensed into black clear 1536-well plates (Aurora) using a solenoid-based dispenser. Following transfer of 23 nL compound or DMSO vehicle by a pin tool, the plates were incubated 48 hr at 37 C and 5% CO2. After addition of 1 uL/well Hoescht stain, the plates were incubated 40 min at 37 C, 5% CO2 and total intensity of fluorescent objects (nuclei) were enumerated by an Acumen Explorer Ex3 (TTP LabTech) fluorescence scanning plate imager (405 nm excitation, 500-530 nm emission).
Keywords: NIH Roadmap, MLPCN, MLI, MLSMR, qHTS, NCGC, DNA replication, cancer
For `O=C(C1CC(=O)N(C2CCCC2)C1)N1CCN(c2cccc(C(F)(F)F)c2)CC1` (stereo not drawn), the Potency entry is “inactive”. For `Cc1ccc(CSc2ccc(S(=O)(=O)N3CCCCC3)cn2)cc1` the value was “inactive”; for `O=c1oc2ccccc2cc1-c1csc(Nc2ccc(O)cc2)n1`, 14.6 µM (active). To `Cc1cc(NC(=O)C(C)SCC(=O)Nc2cccc(S(=O)(=O)N3CCCCCC3)c2)no1` (stereo not drawn) belongs “inactive”. To `CN(C(=O)c1ccc(NC(=O)Cc2cccc(NC(=O)C3CCN(C(=O)c4ccccc4)CC3)c2)cc1)C1CC1` belongs “inactive”; to `COc1ccc(NS(=O)(=O)c2cccc(C(=O)NCCc3ccc(S(N)(=O)=O)cc3)c2)cc1`, “inactive”; to `CC(C)c1cc(NCc2ccccn2)n2c(nc3ccccc32)c1C#N`, “inactive”.

Regarding `c1ccc(-c2nnc(N3CCOCC3)c3ccccc23)cc1`, the Potency result is “inactive”. For `COc1ccccc1C(CNC(=O)c1cccc(S(=O)(=O)Nc2ccc(F)cc2)c1)N(C)C` (stereo not drawn) the value was “inactive”. With `COc1cccc(-c2cc(C(=O)N/N=C/c3ccc(OC)c(COC(C)=O)c3)c3ccccc3n2)c1`, the Potency result is “inactive”. Turning to `Cc1nc(SCC(=O)NC2CCCCC2C)c(C#N)c(C)c1C` (stereo not drawn), the Potency result is “inactive”.

Turning to `O=C(Cc1ccc(NC(=O)C2CCCN(C(=O)CCc3ccccc3)C2)cc1)Nc1ccc(C(=O)N2CCOCC2)cc1` (stereo not drawn), the Potency result was “inactive”. With `CCN(CC)C(=O)c1sc2nc(-c3ccccc3)ccc2c1N`, the Potency is 23.1 µM (active). To `O=C(O[C@@H]1[C@H](Cc2ccccc2)NS(=O)(=O)[C@H]2C[C@@H]3C=C[C@]12O3)c1ccccc1Br` belongs “inactive”; to `S=c1[nH]nc(-c2ccco2)n1/N=C/c1ccccc1`, “inactive”; to `C#CCOCCOCCOCCNc1nc(N2CCN(C(=O)[C@H](CCC(=O)O)n3cc(CN)nn3)CC2)nc(N2CCN(C(=O)[C@H](CCC(=O)O)n3cc(CN)nn3)CC2)n1`, “inactive”. With `O=C(NCCC1CCCCN1S(=O)(=O)c1ccc(F)cc1)C(=O)NC1CC1` (stereo not drawn), the Potency result is “inactive”. `COc1ccc(-c2nc3c(s2)CCc2onc(-c4ccc(OC)cc4)c2-3)cc1`: the Potency is 4.11 µM (active). For `CN(C)S(=O)(=O)c1cccc(-c2nn(-c3ccccc3)cc2/C=C2\SC(=S)N(CC(=O)O)C2=O)c1` the value was “inactive”; for `COc1ccc(C(=O)Nc2cccc(S(C)(=O)=O)c2)cc1`, “inactive”.

`COc1ccc(CN2CN(C(C)C)CSC2=S)cc1`: the Potency is 5.17 µM (active). To `Cc1nc(N2CCOCC2)sc1C(=O)NN` belongs “inactive”; to `CCOC(=O)C(C)n1cnc2c(nnn2-c2cccc(OC)c2)c1=O` (stereo not drawn), “inactive”; to `N#CCc1c[nH]c2ccc([N+](=O)[O-])cc12`, “inactive”.

For the molecule `Nc1ccccc1SC(C[N+](=O)[O-])c1ccccc1` (stereo not drawn), the Potency is 10.3 µM (active).

On to `CC1(C)CC(=O)C=C(c2cccc3c2Oc2ccccc2S3)C1`, for which the Potency entry is “inactive”. For `CCOC(=O)c1c(-c2ccccc2)oc2cc(Br)c(O)cc12` the value was 16.4 µM (active); for `Cc1cc(NC(=O)COc2ccccc2C#N)no1`, “inactive”; for `CC(C)N(C(=O)CSc1nnc(NC2CC2)s1)c1ccccc1`, “inactive”. As to `Cc1nc(-c2ccc(F)cc2)c(CC(=O)N(C)CC(=O)Nc2c(C)cccc2C)s1`, the Potency result is “inactive”. To `CCOC(=O)N(Cc1ccccc1)C1CC1` belongs “inactive”. For `Cc1ccc(-c2noc(-c3ccccc3C(=O)NCC3CCCO3)n2)cc1` (stereo not drawn) the value was “inactive”; for `Fc1ccc2cnc(-c3ccccc3)cc2c1`, “inactive”. For `O=C(Nc1ccc(Cl)c(Cl)c1)N1CC=C(c2ccccc2)CC1` the value was 14.6 µM (active); for `CCOc1ccc(OCC)c(NC(=O)CCS(=O)(=O)c2ccc(C)cc2)c1`, “inactive”; for `COc1cccc(/C(C)=N/Nc2ncc(Cl)cc2Cl)c1`, “inactive”.

On to `CC(C)(CNC(=O)c1ccc(Cl)c(S(=O)(=O)N2CCc3ccccc3C2)c1)N1CCOCC1`, for which the Potency is 5.8 µM (active). As to `Cc1ccc(SC(CC(=O)c2ccc(C(C)(C)C)cc2)C(=O)O)cc1` (stereo not drawn), the Potency is 7.31 µM (active).

With `O=S(=O)(NCCc1ccc(F)cc1)c1cccc2cccnc12`, the Potency result was “inactive”.

For the molecule `Cc1ccc(-c2nn(-c3ccccc3)cc2/C=C/C(=O)Nc2cccc(S(N)(=O)=O)c2)cc1`, the Potency was 13 µM (active).

In the case of `CC(=O)Oc1ccc(OC(C)=O)c2c1C1C=CC2CC1`, the Potency is 10.3 µM (active). For `CCc1ccccc1OCC(=O)Nc1ccc(C)c(S(=O)(=O)N2CCCCCC2)c1` the value was “inactive”. To `COc1ccc(CNC(=O)COC(=O)c2sccc2C)cc1OC` belongs “inactive”; to `O=C(NNC(=O)c1ccc(Cl)nc1)c1ccc(Br)cc1`, “inactive”; to `O=C(COc1ccccc1)NCCc1nc2ccccc2[nH]1`, “inactive”. For the molecule `Cn1c(C(=O)NCCCN2CCN(c3cccc(Cl)c3)CC2)cc2c(=O)n(C)c3ccccc3c21`, the Potency was 14.6 µM (active). Turning to `COc1ccc(NC(=O)CN(C)CC(=O)Nc2cccc(C(F)(F)F)c2)cc1`, the Potency entry is “inactive”. Turning to `CCOc1cc(CN2CCCC(CO)(Cc3ccc(F)cc3F)C2)ccc1OC` (stereo not drawn), the Potency is 3.66 µM (active). As for `O=C(CN1CCN(c2nc(-c3ccccc3)cs2)CC1)NCc1ccc2c(c1)OCO2`, the Potency was 11.6 µM (active). To `O=C(c1nnc(-c2ccc(Cl)cc2)o1)C1CCCC1` belongs “inactive”; to `CCCn1c(N)c(C(=O)CSc2nnc3n2CCCCC3)c(=O)[nH]c1=O`, “inactive”. With `O=S(=O)(c1cccs1)N1CCN(CCOc2ccccc2)CC1`, the Potency entry was “inactive”. To `Cc1c(C(=O)N2CCCc3ccccc32)oc2ccccc12` belongs “inactive”; to `O=C(/C=C/c1ccco1)NC(=S)N1CCCCC1`, “inactive”; to `Cc1ccc(C(=O)O)c(NC=O)c1OCc1ccccc1`, “inactive”. With `O=C1C[C@@H]2c3c(cccc3CN1Cc1ccccc1)C[C@@H](O)[C@H]2O`, the Potency entry is “inactive”.

Turning to `COc1ccc(C(C)(C)C)cc1NC(=O)CCN1C(=O)C2CCCCC2C1=O` (stereo not drawn), the Potency entry was “inactive”. Take `Cc1ccc(N2C(=O)N3[C@@H]4c5ccccc5OC[C@@H]4[C@@H](c4ccccc4)[C@@]3(C)C2=O)cc1`: the Potency result is “inactive”. To `N#Cc1c2c(c(-c3ccccc3)[nH]c1=O)CCCC2` belongs “inactive”; to `OCC1(CO)CC2(C1)CC(CO)(CO)C2`, “inactive”; to `COc1ccc(C2=NN(C(=O)c3ccccc3C(=O)O)C(c3ccccc3O)C2)cc1` (stereo not drawn), “inactive”. For the molecule `O=C(NCc1ccccc1)C(=O)NCC1OCCN1S(=O)(=O)c1ccc(Br)cc1` (stereo not drawn), the Potency result is “inactive”. For `Cc1ccc(C(=O)Nc2ccn(C)n2)cc1` the value was “inactive”; for `O=C(COC(=O)c1ccccn1)NNC(=O)c1ccc(Br)cc1`, “inactive”; for `CC(=O)Nc1ccc(S(=O)(=O)Nc2nc(-c3ccc(C(C)(C)C)cc3)cs2)cc1`, “inactive”.

With `CCOC(=O)c1ccccc1NC(=O)CSc1nc2ccccc2c(=O)[nH]1`, the Potency was 18.4 µM (active). For `O=S(=O)(NCCc1ccccn1)c1cc(Cl)cc(Cl)c1O` the value was “inactive”; for `Cc1ccccc1-n1c(C)cc(/C=N/NC(=O)c2ccc(CN3CCOCC3)cc2)c1C`, “inactive”; for `Cc1c[n+]([O-])ccc1[N+](=O)[O-]`, “inactive”.

On to `COc1ccc(/C=C/C(=O)OCC(=O)Nc2cccc(Oc3ccccc3)c2)c(OC)c1`, for which the Potency entry was “inactive”. As to `O=C(NCC1CCCCC1)NCC1CCCCC1`, the Potency entry is “inactive”. Regarding `CCC(=O)Nc1ccc2nn(-c3ccc(F)cc3)nc2c1`, the Potency entry was “inactive”. As for `O=C(CCNC(=O)c1ccccc1)Nc1nc2ccccc2s1`, the Potency result is “inactive”.

For `Cc1ccc(-c2nnc(-c3ccc(NC(=O)c4cccs4)cc3)o2)cc1`, the Potency result was “inactive”.

Consider `CCC1(CC)NC(=O)N(CC(=O)OCC(=O)c2cc(C)c(C)cc2C)C1=O`, for which the Potency result is “inactive”.

For `CC(C)c1ccc2c(c1)c(SC(C)(C)C)c(CC(C)(C)C(=O)O)n2Cc1ccc(Cl)cc1`, the Potency was 2.91 µM (active). For `Cc1ccc(CN2C(=O)N/C(=C/c3cc(C)n(-c4ccccn4)c3C)C2=O)cc1` the value was “inactive”; for `C=CC[C@@H](CC(=O)N[C@H](CO)Cc1ccccc1)C(=O)N[C@H](C)COC(=O)[C@@H](CC=C)Cc1ccc(F)cc1`, “inactive”; for `COc1ccc(C(=O)N(C)Cc2ccc(OC)c(OC)c2OC)cc1S(=O)(=O)N1CCOCC1`, “inactive”. To `COc1ccc(Cn2cc(CN3CCS(=O)(=O)N(Cc4ccc(-c5cccc(Cl)c5)cc4)C(C)C3=O)nn2)cc1` (stereo not drawn) belongs “inactive”; to `Cc1ccc(S(=O)(=O)CCC(=O)OCC(=O)N(C)Cc2ccccc2)cc1`, “inactive”; to `CCN(C[C@H]1N[C@@](CC)(C(=O)OC)[C@H]2C(=O)N(Cc3ccccc3)C(=O)[C@@H]12)S(=O)(=O)c1ccccc1`, “inactive”.

In the case of `COc1ccc(/C=C/C(=O)Nc2ccc(C)cc2)cc1S(=O)(=O)N1CCOCC1`, the Potency result was “inactive”.

For `Cc1nc(-c2ccc(Cl)cc2)sc1C(=O)NN`, the Potency was 16.4 µM (active). Turning to `CC1CCCN(CC(O)COc2ccc3c(c2)OCO3)C1` (stereo not drawn), the Potency entry was “inactive”. In the case of `CCn1c(SCC(=O)Nc2nccs2)nnc1-c1ccco1`, the Potency entry is “inactive”. To `CC(=O)c1c(C)oc2ccc(NS(=O)(=O)c3ccccc3)cc12` belongs “inactive”; to `COc1cc(OC)c(C(=O)NNC(=O)c2ccccc2-n2cccc2)cc1OC`, “inactive”. Consider `CCc1ccc(CNC(=O)C2CC(=O)N(CCc3ccc(C)cc3)C2)cc1` (stereo not drawn), for which the Potency result is “inactive”. In the case of `Cc1cccc(NC(=S)N2CCCC(c3nc4ccccc4[nH]3)C2)c1` (stereo not drawn), the Potency is 1.03 µM (active).

As to `c1ccc(CCc2ccccn2)cc1`, the Potency entry was “inactive”. On to `Cc1ccc(NS(=O)(=O)c2ccc(C(C)C)cc2)cc1S(=O)(=O)N1CCOCC1`, for which the Potency entry was “inactive”. To `C(=N/Nc1cc(N2CCOCC2)nc(N2CCOCC2)n1)/c1ccccc1` belongs 23.1 µM (active); to `OC(c1nc2ccc(F)cc2[nH]1)C(O)c1nc2ccc(F)cc2[nH]1` (stereo not drawn), “inactive”. For `CCOC(=O)C(NC(=O)CC(C)C)(Nc1sc2c(c1C(N)=O)CCCC2)C(F)(F)F` (stereo not drawn), the Potency result is “inactive”. To `O=C1COc2ccc(C(=O)CSc3ccc(Br)cc3)cc2N1` belongs “inactive”; to `Cc1oc2cc(Br)c(O)c(Br)c2c1C(=O)c1ccccc1`, “inactive”; to `COc1cc(NC(=O)c2cccnc2SC)cc(OC)c1`, “inactive”. For `C/C(=N\NC(=O)c1ccoc1C)c1ccccc1O` the value was 7.31 µM (active). For `CN(C)C(=O)N=NC(=O)N(C)C` the value was “inactive”; for `CC(C)c1ccc(OCC(O)CN2CCN(c3ccccn3)CC2)cc1` (stereo not drawn), 16.4 µM (active); for `O=C(CC1SC(N2CCOCC2)=NC1=O)Nc1ccccc1F` (stereo not drawn), “inactive”.

With `COc1cc(/C=C(\C#N)c2nc3ccccc3[nH]2)ccc1O`, the Potency entry was “inactive”.
